The panel holds about 79,000 compounds, 15% with a hit somewhere; the sample as a whole holds those more often. Unmarked numbers belong to inactive results. The source made the active and inactive calls. No stated cut-off is given here; in the data, active means growth inhibition above about 70%; inactive means the rest.
Legend:
[1] = NCI Yeast Anticancer Drug Screen. Data for the rad50 strain (AID 155);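 further: 0% = growth of vehicle-only cultures of the same strain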; conditions: S. cerevisiae rad50 strain growth inhibition; at 50.0 µM; active compounds read high
Outline: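 A DNA repair-deficient yeast mutant serves as the test organism; compound-induced growth inhibition is calculated against vehicle-treated cells.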

[2] = NCI Yeast Anticancer Drug Screen. Data for the mec2-1 strain (AID 157); conditions: S. cerevisiae mec2-1 strain, at 50.0 µM, active compounds read high
Outline: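 Each compound was tested on mec2-1 yeast, a strain altered in DNA damage repair or cell cycle control. Growth inhibition is reported relative to vehicle.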

[3] = NCI Yeast Anticancer Drug Screen. Data for the sgs1 mgt1 strain (AID 161);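 further: 0% = growth of cultures given vehicle only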; conditions: S. cerevisiae sgs1 mgt1 strain, at 50.0 µM, active compounds read high
Outline: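 Inhibition of yeast growth, normalised to vehicle-treated controls, is reported for a strain bearing genetic alterations in DNA damage repair.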

[4] = NCI Yeast Anticancer Drug Screen. Data for the cln2 rad14 strain (AID 165);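 further: 0% = growth equal to vehicle treated cultures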; conditions: S. cerevisiae cln2 rad14 strain, at 50.0 µM, active compounds read high
Outline: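 Test compounds were added to cln2 rad14 yeast cultures; inhibition of growth was then determined by comparison with vehicle treatment.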

[5] = NCI Yeast Anticancer Drug Screen. Data for the bub3 strain (AID 167); conditions: S. cerevisiae bub3 mutant strain, at 50.0 µM, active compounds read high
Outline: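 Inhibition values come from growth of compound-treated mutant yeast normalised to vehicle-treated controls.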

[6] = NCI Yeast Anticancer Drug Screen. Data for the mlh1 rad18 strain (AID 175); conditions: S. cerevisiae mlh1 rad18 strain growth inhibition; at 50.0 µM; active compounds read high
Outline: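 Inhibition values reflect reduced growth of mutant yeast versus vehicle-treated controls following compound exposure; the mutations affect DNA damage repair.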

| SMILES | growth inhibition [1] | growth inhibition [2] | growth inhibition [3] | growth inhibition [4] | growth inhibition [5] | growth inhibition [6] |
| --- | --- | --- | --- | --- | --- | --- |
| O=[N+]([O-])c1ccc2c(c1)[O][Sn]([I])([I])[O]2 | -6% | -3.95% | 8.8% | 6.7% | 1.95% | -3.9% |
| S=P(NCc1cccc(CNP(=S)(N2CC2)N2CC2)c1)(N1CC1)N1CC1 | 24.4% | -0.2% | 16.2% | 7.8% | -1.6% | 9.4% |
| CCC(=O)c1ccc(OC)c(OC)c1 | 7% | -1.3% | -0.15% | -2.85% | 15.7% | 1.75% |
| NNc1nncn1N | -5.25% | -10.9% | -23.4% | 51.3% | -17.5% | -6.25% |
| NC(Cc1c[nH]c2cc([N+](=O)[O-])ccc12)C(=O)O (stereo unspecified) | 13.8% | 2.15% | -33.9% | -7.45% | -43% | -0.25% |
| COc1ccc2c(c1)c(CC(C)[N+](=O)[O-])c(C)n2Cc1ccccc1 (stereo unspecified) | 6.5% | 8.35% | 5.65% | -9.95% | -3.3% | 6.9% |
| C/C(CCl)=N\NC1=NC2(CCCCC2)P(=O)(NNc2ncccn2)S1 (stereo unspecified) | 3.7% | 12% | 19.9% | -0.5% | 6.3% | 15.2% |
| O=C(COc1ccc(Cl)c(Cl)c1)Nc1ccc[n+](Cc2ccc(S(=O)(=O)F)c(Cl)c2)c1 | 62% | 94.3% (active) | 98.3% (active) | 95.8% (active) | 94.8% (active) | 99.5% (active) |
| CO[C@@]12[C@@H]3N[C@@H]3CN1C1=C(C(=O)C(Nc3ccc(O)cc3C)=C(C)C1=O)[C@@H]2COC(N)=O | 61% | 29.1% | 20% | 44.4% | -14.6% | 71% (active) |
| CN(C)/N=C(\N)c1nnn(C)n1 | -4.45% | -14.2% | -15.2% | -32.8% | -11.2% | -0.3% |
| O=[N+]([O-])c1ccc(Cl)c(OCCCOc2ccc(S(=O)(=O)F)cc2)c1 | -8.7% | -6.9% | 8.05% | 3.7% | -3.75% | 7.85% |
| CCOP(=O)(O)CP(=O)(O)OCC.CCOP(=O)(O)CP(=O)(O)OCC.[Cr] | -61.8% | -11.4% | -32.2% | -40.5% | 2.7% | -27.2% |
| S=C=Nc1cccc2ccccc12 | -13.7% | -11.8% | -10.1% | 17.5% | -6.45% | -6.1% |
| CCOP(=O)(O)OCC | -16.6% | -20.4% | -20.1% | -0.25% | 0.95% | -49.9% |
| COC1=CC=C2[C@@H]3Cc4ccc(OC)c5c4[C@]2(CCN3CCCl)C1O5 (stereo partly specified) | 27% | -5.35% | 4.75% | 8.2% | 6.85% | 10.6% |
| C/C=C1/C[C@@H](C)[C@@](C)(O)C(=O)OCC2=CC[N+]3([O-])CC[C@@H](OC1=O)[C@@H]23 (stereo partly specified) | -0.9% | -17.4% | -3.4% | 10.7% | -15.9% | -53.6% |
| CN(N=O)C(=O)ON1C(=O)CCC1=O | 9.65% | 7.55% | 11.3% | 12.4% | 18.8% | 8.75% |
| CCN(CC)C(=O)CCNC(C)Cc1c[nH]c2ccccc12 (stereo unspecified) | -4.1% | -13.7% | 39.9% | 22.1% | 8.85% | -37.5% |
| O=S1(F)=NP(N2CC2)(N2CC2)=NP(N2CC2)(N2CC2)=N1 (stereo unspecified) | 22.6% | -3.15% | -9.7% | 6.6% | -19.6% | -39.9% |
| CCCCS(=O)(=O)Cl | 34.5% | 13.2% | 9.8% | -12.5% | 29.8% | 25.9% |
| COC(=O)C1c2cc(OC)c(OC)cc2C(=O)N2CCc3cc4c(cc3C12)OCO4 (stereo unspecified) | 15.8% | -14.8% | 0.65% | 12.1% | -3.3% | 9.2% |

| SMILES | growth inhibition [1] | growth inhibition [2] | growth inhibition [3] | growth inhibition [4] | growth inhibition [5] | growth inhibition [6] |
| --- | --- | --- | --- | --- | --- | --- |
| Cc1cccc(NC(N)=S)c1 | 11.6% | 1.55% | 5.65% | -4.35% | -8.15% | 8.35% |
| O=c1[nH]c(=O)[nH]c(=O)[nH]1 | 25.6% | -16.1% | -12.9% | -42.8% | 1.1% | 27.6% |
| Nc1nn[nH]n1 (tested in a mixture with another compound) | -4.65% | 1.45% | -3.7% | -27.1% | 0.05% | -3.05% |
| CCOC(=O)C(C)(Br)CC (stereo unspecified) | -19.4% | -3.25% | -17.4% | -81.4% | -22.1% | -7.8% |
| CCN(CC)CCn1c(=O)c2ccccc2n(CCN(CC)CC)c1=O | 19.6% | 13.1% | 22.5% | 20.8% | 12.7% | 10.4% |
| CCCCN(CCCC)CC(O)c1cc(Cl)c(Cl)cc1C (stereo unspecified) | 10.5% | -13.2% | 35.1% | -1.3% | 27.4% | 25.3% |
| Oc1c(Cl)cc(Cl)cc1C1N(Cc2ccc(N(CCCl)CCCl)cc2Cl)CCCN1Cc1ccc(N(CCCl)CCCl)cc1Cl | -0.6% | 15.6% | 18.6% | -6% | -4% | 18% |
| CC1=CC(=O)[C@@H](O)[C@]2(C)[C@H]3[C@@]4(O)OC[C@]35[C@H]([C@@H](C)[C@H]4O)[C@@H](O)C(=O)O[C@@H]5C[C@@H]12 | 41.8% | 9.7% | 36% | 30.2% | 15.2% | 35.9% |
| O=Cc1ccccc1O.O=Cc1ccccc1O.[Cu] | 86.2% (active) | 72.8% (active) | 88.9% (active) | 55.4% | 70.2% (active) | 92.6% (active) |
| COc1ccc(CC(N)c2ccc(OC)cc2)cc1 (stereo unspecified) | -50% | 0.8% | -40% | -24.8% | -11.3% | -2.4% |
| CCOP(=O)(OCC)C(C)(C)OC(=O)NC#N | -24.2% | -63.5% | -36.2% | -8.85% | -13.6% | -28.8% |
| CC12CC/C(=C3/C=CC(=O)S3)C=C1CCC1C2CCC2(C)C(O)CCC12 (stereo unspecified) | 23.9% | -5.55% | 4.95% | 10.3% | -19.6% | 15.8% |
| CCN(CC)/C(=C\Cl)Nc1ccccn1 | -0.9% | -4% | -0.7% | 3.35% | 6.55% | -2.45% |
| CC1(C)OC2COC(CN=[N+]=[N-])C2O1 (stereo unspecified) | 14.4% | 8.65% | 0.9% | -0.8% | 3% | -3.75% |
| CC(=O)OC(C)(C)/C=C/C(=O)[C@](C)(O)[C@H]1[C@H](O)C[C@@]2(C)[C@@H]3CC=C4[C@@H](C[C@H](O)C(=O)C4(C)C)[C@]3(CO)C(=O)C[C@]12C | 21.1% | -12.9% | 15.3% | -7.8% | 18.6% | 18.9% |
| O=C1c2ccccc2C(=O)c2ccccc21 | 37% | 5.25% | 1.95% | -29.4% | 25.5% | 47.5% |
| O=[N+]([O-])c1cc(S(=O)(=O)F)cc(Cl)c1S | 98.9% (active) | 99% (active) | 98.8% (active) | 90.5% (active) | 98.8% (active) | 98.8% (active) |
| COc1ccc(N)cc1N | 6.8% | 18.1% | 5.5% | -42.4% | 25.5% | 11.1% |
| CCCCC(=O)c1cc(OC)cc(OC)c1 | 8.35% | -12.3% | -34.1% | -54% | 22.4% | -10.7% |
| CC(C)CCCC(C)CCC1C(=O)NC(=S)NC1=O (stereo unspecified) | 8.45% | 10.2% | -4.4% | 1.75% | -3.05% | 32.1% |
